Measurements as given in PubChem BioAssay.
For part of these data: Potency and affinity values are given separately. Calls of active or inactive are those of the source. Unless noted, how the calls were made is not given here.

Tests used:
[1] = antimalarial activity against Dd2 strain (AID 2302;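 active means growth inhibition above 50% at the single 2 µM test dose, taken to imply half-maximal potency below 2 µM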;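 further: 0% = DMSO untreated growth and 100% = chloroquine plus artemisinin killed control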); conditions: P. falciparum Dd2 in RBCs, LDH growth readout, 72 h; at 2 µM; hits give high values
[2] = HepG2 cytotoxicity, primary screen, cytotoxicity control for P. falciparum antimalarial project, cell-based, ATP luminescence (AID 2303;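 active means inhibition above 50%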;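 further: 0% = DMSO wells and 100% = digitonin-killed cells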); conditions: HepG2 viability, 24-48 h, at 10 µM, hits give high values
[3] = molecular target: L-lactate dehydrogenase (Plasmodium falciparum (isolate CDC / Honduras)) (UniProt Q27743); assay: PfLDH activity inhibition – cell lysate, 3D7 strain, counter-screen for P. falciparum growth inhibition project (AID 2304);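 further: 0% = vehicle and 100% = reference inhibitor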; conditions: P. falciparum 3D7 crude extract, LDH APAD/NBT absorbance; at 2 µM; hits give high values
L-lactate dehydrogenase (Plasmodium falciparum (isolate CDC / Honduras)), sequence (Q27743 whole entry, looked up): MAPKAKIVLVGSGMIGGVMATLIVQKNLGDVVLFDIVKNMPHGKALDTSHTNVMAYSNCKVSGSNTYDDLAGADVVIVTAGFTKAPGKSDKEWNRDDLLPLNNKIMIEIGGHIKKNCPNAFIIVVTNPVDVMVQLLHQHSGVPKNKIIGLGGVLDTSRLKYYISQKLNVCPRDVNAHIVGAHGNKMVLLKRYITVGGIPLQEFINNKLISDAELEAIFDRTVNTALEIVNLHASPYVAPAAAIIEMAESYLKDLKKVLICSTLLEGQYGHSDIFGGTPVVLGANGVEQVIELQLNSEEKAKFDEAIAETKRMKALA

[4] = inhibition of 3D7 malaria parasite growth – strain 3D7 (AID 2306);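 further: 0% = DMSO wells and 100% = chloroquine plus artemisinin control wells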; conditions: P. falciparum 3D7 erythrocytic growth, LDH absorbance, 72 h; at 2 µM; hits give high values
[5] = molecular target: Calcium-dependent protein kinase 1 (Plasmodium falciparum (isolate 3D7)) (UniProt P62344); assay: PfCDPK1 kinase inhibitors, biochemical, TCAMS library (AID 1159585; cut-off not given, nearly all actives have IC50 up to about 0.98 µM;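 further: inhibitors leave more ATP so luminescence rises with inhibition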); conditions: recombinant PfCDPK1, Kinase-Glo ATP depletion luminescence
Calcium-dependent protein kinase 1 (Plasmodium falciparum (isolate 3D7)), sequence (P62344 whole entry, looked up): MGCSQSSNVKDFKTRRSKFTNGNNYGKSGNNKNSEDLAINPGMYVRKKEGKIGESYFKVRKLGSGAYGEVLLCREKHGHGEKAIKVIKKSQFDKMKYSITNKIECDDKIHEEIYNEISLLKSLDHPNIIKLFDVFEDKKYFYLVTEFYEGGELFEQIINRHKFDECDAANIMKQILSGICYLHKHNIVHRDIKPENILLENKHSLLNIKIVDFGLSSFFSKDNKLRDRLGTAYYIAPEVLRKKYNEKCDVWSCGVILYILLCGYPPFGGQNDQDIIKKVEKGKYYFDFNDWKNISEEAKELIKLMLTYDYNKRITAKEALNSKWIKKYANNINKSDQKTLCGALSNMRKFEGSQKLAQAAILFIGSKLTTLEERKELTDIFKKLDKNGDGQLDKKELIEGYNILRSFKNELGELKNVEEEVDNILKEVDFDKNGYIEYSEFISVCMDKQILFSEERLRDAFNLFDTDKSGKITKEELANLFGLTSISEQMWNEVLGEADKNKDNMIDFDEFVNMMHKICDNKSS

[6] = molecular target: Plasmodium falciparum protein kinase 6 (PK6, PF3D7_1337100) (UniProt Q8IDW1); assay: PfPK6 kinase inhibitors, biochemical, TCAMS library (AID 1159586); conditions: recombinant PfPK6, Kinase-Glo ATP depletion luminescence
Plasmodium falciparum protein kinase 6 (PK6, PF3D7_1337100), sequence (Q8IDW1 1-305): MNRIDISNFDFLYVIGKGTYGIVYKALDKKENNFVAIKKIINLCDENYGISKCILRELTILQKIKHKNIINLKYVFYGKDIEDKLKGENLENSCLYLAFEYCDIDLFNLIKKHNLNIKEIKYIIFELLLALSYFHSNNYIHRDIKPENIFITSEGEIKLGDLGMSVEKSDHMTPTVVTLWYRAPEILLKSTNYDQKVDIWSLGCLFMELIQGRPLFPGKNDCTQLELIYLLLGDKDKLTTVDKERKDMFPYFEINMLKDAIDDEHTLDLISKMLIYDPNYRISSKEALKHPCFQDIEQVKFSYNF

[7] = molecular target: Protein kinase 7 (PK7), Plasmodium falciparum 3D7 (PF3D7_0213400) (UniProt Q7YTF7); assay: inhibition of Plasmodium PK7 catalytic activity – biochemical, TCAMS antimalarial set, Kinase-Glo luminescence (AID 1159587); conditions: recombinant PfPK7, Kinase-Glo ATP depletion luminescence
Protein kinase 7 (PK7), Plasmodium falciparum 3D7 (PF3D7_0213400), sequence (Q7YTF7 1-343): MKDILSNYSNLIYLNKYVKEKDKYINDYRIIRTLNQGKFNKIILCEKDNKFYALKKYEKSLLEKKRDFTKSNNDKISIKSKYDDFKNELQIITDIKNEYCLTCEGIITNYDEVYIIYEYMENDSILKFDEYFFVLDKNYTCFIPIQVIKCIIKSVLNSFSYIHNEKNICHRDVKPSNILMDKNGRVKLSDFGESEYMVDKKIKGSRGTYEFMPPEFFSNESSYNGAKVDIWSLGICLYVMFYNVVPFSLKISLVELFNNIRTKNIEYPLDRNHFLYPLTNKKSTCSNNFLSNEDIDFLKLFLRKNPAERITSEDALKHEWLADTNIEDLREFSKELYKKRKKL

[8] = molecular target: Calcium-dependent protein kinase 4 (Plasmodium falciparum (isolate 3D7)) (UniProt Q8IBS5); assay: PfCDPK4 kinase inhibitors, biochemical, TCAMS library (AID 1159588; cut-off not given, nearly all actives have IC50 up to about 0.91 µM); conditions: recombinant PfCDPK4, Kinase-Glo ATP depletion luminescence
Calcium-dependent protein kinase 4 (Plasmodium falciparum (isolate 3D7)), sequence (Q8IBS5 whole entry, looked up): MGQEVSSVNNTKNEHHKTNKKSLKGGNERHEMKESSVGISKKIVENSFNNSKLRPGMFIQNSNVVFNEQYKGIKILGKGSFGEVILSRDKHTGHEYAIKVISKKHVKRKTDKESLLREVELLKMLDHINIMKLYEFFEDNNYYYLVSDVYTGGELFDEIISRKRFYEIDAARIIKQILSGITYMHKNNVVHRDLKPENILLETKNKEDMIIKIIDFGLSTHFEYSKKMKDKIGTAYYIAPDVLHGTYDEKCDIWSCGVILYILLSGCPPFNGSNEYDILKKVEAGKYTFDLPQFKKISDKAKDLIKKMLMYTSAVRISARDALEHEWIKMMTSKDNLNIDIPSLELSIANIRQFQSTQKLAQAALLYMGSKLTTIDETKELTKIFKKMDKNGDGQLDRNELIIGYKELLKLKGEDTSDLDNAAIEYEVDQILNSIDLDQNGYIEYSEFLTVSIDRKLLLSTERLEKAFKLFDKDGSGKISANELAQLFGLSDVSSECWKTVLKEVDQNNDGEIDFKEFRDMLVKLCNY

CC(C)CNCc1cccc(-c2cccc(CN(C(=O)c3cccs3)C3CCN(Cc4ccccc4)CC3)c2)c1
inactive: growth inhibition [1] 36% | inhibition [2] 14% | inhibition [3] -4% | outcome [5] | outcome [6] | outcome [7] | outcome [8]
active: growth inhibition [4] 90%

COC(C(=O)OCCC1CCCN1C)(c1ccccc1)C1CCCCC1 (configuration not stated)
active: growth inhibition [4] 100%
inactive: growth inhibition [1] 5% | inhibition [2] 3% | inhibition [3] 4% | outcome [5] | outcome [6] | outcome [7] | outcome [8]

CN(C)CCC(=O)c1ccccc1
active: growth inhibition [4] 100%
inactive: growth inhibition [1] 5% | inhibition [2] 11% | inhibition [3] -6% | outcome [5] | outcome [6] | outcome [7] | outcome [8]

CN1C(=O)OC[C@@H]1Cc1ccc2[nH]cc(C3=CCN(Cc4ccccc4)CC3)c2c1
active: growth inhibition [1] 66% | growth inhibition [4] 86%
inactive: inhibition [2] 4% | inhibition [3] -9% | outcome [5] | outcome [6] | outcome [7] | outcome [8]

CC(Cc1ccc(Oc2ccc(Cl)cc2)cc1)NCC(O)c1cccc(Cl)c1 (configuration not stated)
active: growth inhibition [1] 98% | growth inhibition [4] 99%
inactive: inhibition [2] 3% | inhibition [3] -2% | outcome [5] | outcome [6] | outcome [7] | outcome [8]

CCCN(CCC)CCOC(=O)C(OCC)(c1ccccc1)c1ccccc1
active: growth inhibition [4] 97%
inactive: growth inhibition [1] 0% | inhibition [2] -2% | inhibition [3] 0% | outcome [5] | outcome [6] | outcome [7] | outcome [8]

CN(c1cc(NC(=O)c2cccs2)ccn1)C1CCN(Cc2cccc(C#N)c2)CC1
active: growth inhibition [1] 69% | inhibition [2] 59% | growth inhibition [4] 90%
inactive: inhibition [3] 4% | outcome [5] | outcome [6] | outcome [7] | outcome [8]

COC(=O)c1ccc(CC(C)NCC(O)c2cccc(C(F)(F)F)c2)cc1F (configuration not stated)
inactive: growth inhibition [1] 47% | inhibition [2] 1% | inhibition [3] 7% | outcome [5] | outcome [6] | outcome [7] | outcome [8]
active: growth inhibition [4] 82%

CC1(C)CCCN(C(=O)Cc2ccc3c(c2)CCCC3)C1CN1CC=CC1 (configuration not stated)
inactive: growth inhibition [1] 1% | inhibition [2] -3% | inhibition [3] -1% | outcome [5] | outcome [6] | outcome [7] | outcome [8]
active: growth inhibition [4] 98%

Cc1[nH]c2ccc(NS(C)(=O)=O)cc2c1C1CCN(CC2CCN(C(=O)/C=C/c3ccc(Cl)c(Cl)c3)CC2)CC1
inactive: inhibition [2] 15% | inhibition [3] -4% | outcome [5] | outcome [6] | outcome [7] | outcome [8]
active: growth inhibition [1] 83% | growth inhibition [4] 99%

Cc1cc2ccc(CNCCc3ccccc3Br)cc2nc1N
active: growth inhibition [4] 101%
inactive: growth inhibition [1] 48% | inhibition [2] -1% | inhibition [3] 1% | outcome [5] | outcome [6] | outcome [7] | outcome [8]

O=C(NC1CCN(CC2(c3ccc(Cl)cc3)CCC2)CC1)c1cscn1
active: growth inhibition [1] 95% | growth inhibition [4] 98%
inactive: inhibition [2] -2% | inhibition [3] -1% | outcome [5] | outcome [6] | outcome [7] | outcome [8]

O=C(Cc1c(-c2ccccc2)[nH]c2ccccc12)NC1CCC(CN2CCC(c3c[nH]c4ccccc34)CC2)CC1 (configuration not stated)
active: growth inhibition [1] 75% | growth inhibition [4] 103%
inactive: inhibition [2] 31% | inhibition [3] 1% | outcome [5] | outcome [6] | outcome [7] | outcome [8]

O=C(NC1CCC(CN2CCC(c3c[nH]c4ccccc34)CC2)CC1)c1csc(-c2ccc(C(F)(F)F)cc2Cl)n1 (configuration not stated)
active: growth inhibition [1] 75% | growth inhibition [4] 99%
inactive: inhibition [2] 32% | inhibition [3] -3% | outcome [5] | outcome [6] | outcome [7] | outcome [8]

Cc1[nH]c2ccc(O)cc2c1C1CCN(CC2CCC(NC(=O)/C=C/c3c(Cl)cccc3Cl)CC2)CC1 (configuration not stated)
active: growth inhibition [1] 93% | growth inhibition [4] 103%
inactive: inhibition [2] 25% | inhibition [3] -3% | outcome [5] | outcome [6] | outcome [7] | outcome [8]

COc1ccc(C(=O)[C@H]2C[C@@H]2CN2CC=C(c3c[nH]c4ccc(OC)nc34)CC2)cc1
active: growth inhibition [1] 91% | growth inhibition [4] 98%
inactive: inhibition [2] 8% | inhibition [3] -3% | outcome [5] | outcome [6] | outcome [7] | outcome [8]

COC(=O)/C=C/c1ccc(CC(C)NCC(O)c2cccc(Cl)c2)cc1 (configuration not stated)
active: growth inhibition [1] 73% | growth inhibition [4] 99%
inactive: inhibition [2] 2% | inhibition [3] 5% | outcome [5] | outcome [6] | outcome [7] | outcome [8]

COc1cccc(C(=O)C2CC2CN2CC=C(c3c[nH]c4ccc(OC)nc34)CC2)c1 (configuration not stated)
active: growth inhibition [1] 89% | growth inhibition [4] 94%
inactive: inhibition [2] 8% | inhibition [3] -2% | outcome [5] | outcome [6] | outcome [7] | outcome [8]

COCCNCc1cccc(-c2ccc(CN(C(=O)NC3CCCCC3)C3CCN(Cc4ccccc4)CC3)cc2)c1
inactive: growth inhibition [1] 31% | inhibition [2] 32% | inhibition [3] 6% | outcome [5] | outcome [6] | outcome [7] | outcome [8]
active: growth inhibition [4] 101%

Cc1[nH]c2cc(F)ccc2c1C1=CCN(CCCCC2(C)C(=O)Nc3ccccc32)CC1 (configuration not stated)
active: growth inhibition [1] 90% | growth inhibition [4] 93%
inactive: inhibition [2] 13% | inhibition [3] -8% | outcome [5] | outcome [6] | outcome [7] | outcome [8]

CC(Cc1ccc(OC2CCCCC2)cc1)NCC(O)c1cccc(Cl)c1 (configuration not stated)
inactive: inhibition [3] -4% | outcome [5] | outcome [6] | outcome [7] | outcome [8]
active: growth inhibition [1] 99% | inhibition [2] 66% | growth inhibition [4] 99%

CC(Cc1ccc(OCCCCOc2ccccc2)cc1)NCCCc1nc2ccccc2[nH]1 (configuration not stated)
inactive: inhibition [3] 3% | outcome [5] | outcome [6] | outcome [7] | outcome [8]
active: growth inhibition [1] 67% | inhibition [2] 99% | growth inhibition [4] 97%

CC(=O)N(Cc1cccc(-c2ccc(CNCCc3ccccc3)cc2)c1)C1CCN(Cc2ccccc2)CC1
inactive: inhibition [2] 32% | inhibition [3] -5% | outcome [5] | outcome [6] | outcome [7] | outcome [8]
active: growth inhibition [1] 50% | growth inhibition [4] 99%

COC(=O)c1ccc(CC(C)NCC(O)c2cccc(C(F)(F)F)c2)cc1C (configuration not stated)
active: growth inhibition [1] 74% | growth inhibition [4] 93%
inactive: inhibition [2] 6% | inhibition [3] 2% | outcome [5] | outcome [6] | outcome [7] | outcome [8]
